# Screening data as filed in PubChem.
# IL-1B inflam inh: blocks inflammasome-driven IL-1 beta release. THP-1 LPS/ATP IL-1B secretion, AlphaLISA, 16 h; hits give low values. AID 743279. activity change, % at 57.5 µM. 4.7% of 360,000 active; in the data active = activity change below about -50%; inconclusive = mostly about -30% to -49%
#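 THP-1 cells pretreated 1 hr with compounds (up to 57.5 uM final), then stimulated with LPS (250 ng/mL final) plus ATP (1.25 mM final); secreted IL-1B measured by AlphaLISA after 16 hr, decreased signal indicating inhibition.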
# HT1080 IDH1KD tx: toxicity to HT-1080 IDH1 knockdown cells (counter line). Potency, µM (doses to about 46.1 µM), for the others: at the highest dose activity, negative = toxicity, actives largely listed as cytotoxic. 2% of 360,000 active. HT-1080 IDH1 knockdown viability, ATP luminescence, 48 h;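 also: potency is read from the fitted curve at half-maximal effect; 0% = DMSO wells and -100% = cell-free medium wells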
#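 % activity derives from luminescence (CellTiter-Glo), normalised to DMSO and no-cell wells. HT-1080-IDH1KD cells, 750/well, had 48 h compound exposure at 37 °C.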
# TDP1 cell noCPT: qHTS for Inhibitors of human tyrosyl-DNA phosphodiesterase 1 (TDP1): qHTS in cells in absence of CPT; DT40 Tdp1-/- hTDP1 cells, no CPT, ATP luminescence, 48 h; Potency, µM (titrated, usually from 46.2 µM), without a hit: at the highest dose activity change, negative = growth inhibition, most hits filed as inhibitors; 15% of 420,000 active; also: potency is read from the fitted curve at half-maximal effect; nearly all actives have a fitted effect of over 55% in size
#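 Chicken DT40 Tdp1-/- cells stably complemented with human TDP1 were seeded at 400 cells/well with DMSO in place of 20 nM camptothecin. After compound pinning, cells grew at least 48 hr at 37 °C; viability read by CellTiter-Glo luminescence.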
# HT1080-NT tox: kills 2HG-producing HT-1080-NT fibrosarcoma cells | HT-1080-NT fibrosarcoma viability, CellTiter-Glo ATP luminescence, 48 h | Potency, µM (highest dose often 46.1 µM), for inactives: at the highest dose activity, negative = less viability, actives largely listed as cytotoxic | 1.6% of 360,000 active;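 also: NT is the 2HG producing partner of a matched IDH1 knockdown line; potency is read from the fitted curve at half-maximal effect; 0% = DMSO-treated cells and -100% = media-only wells without cells; nearly all actives have a fitted effect of over 55% in size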
#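 Viability of the 2HG-overproducing fibrosarcoma line after 48 hours of compound exposure at 37 degrees C was determined by luminescence with CellTiter-Glo, and concentration-effect curves were then fitted and categorized.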
# TDP1 cell CPT: DT40-hTDP1 cell growth loss with CPT. 12% of 420,000 active. AID 686979. chicken DT40 Tdp1-/-;hTDP1 cells + 20 nM CPT, ATP luminescence, 48 h. Potency, µM (highest dose often 46.2 µM), for the others: top-dose activity change, negative = growth inhibition, actives largely listed as inhibitors; also: potency is read from the fitted curve at half-maximal effect; nearly all actives have a fitted effect of over 55% in size
#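 Chicken DT40 Tdp1-/- cells stably complemented with human TDP1 were seeded at 400 cells/well in medium containing 20 nM camptothecin, exposed to pin-transferred compounds, and grown at 37 °C for at least 48 hr. Viability was read as ATP luminescence.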
# 12-LOX inh: blocks human arachidonate 12S-lipoxygenase. purified 12hLO, xylenol orange hydroperoxide absorbance. Potency, µM (highest dose often 108 µM), without a hit: at the top dose activity change, negative = inhibition, usual class: inhibitors. 1.1% of 580,000 active; also: potency is read from the fitted curve at half-maximal effect
# Target sequence (P18054 whole entry, looked up): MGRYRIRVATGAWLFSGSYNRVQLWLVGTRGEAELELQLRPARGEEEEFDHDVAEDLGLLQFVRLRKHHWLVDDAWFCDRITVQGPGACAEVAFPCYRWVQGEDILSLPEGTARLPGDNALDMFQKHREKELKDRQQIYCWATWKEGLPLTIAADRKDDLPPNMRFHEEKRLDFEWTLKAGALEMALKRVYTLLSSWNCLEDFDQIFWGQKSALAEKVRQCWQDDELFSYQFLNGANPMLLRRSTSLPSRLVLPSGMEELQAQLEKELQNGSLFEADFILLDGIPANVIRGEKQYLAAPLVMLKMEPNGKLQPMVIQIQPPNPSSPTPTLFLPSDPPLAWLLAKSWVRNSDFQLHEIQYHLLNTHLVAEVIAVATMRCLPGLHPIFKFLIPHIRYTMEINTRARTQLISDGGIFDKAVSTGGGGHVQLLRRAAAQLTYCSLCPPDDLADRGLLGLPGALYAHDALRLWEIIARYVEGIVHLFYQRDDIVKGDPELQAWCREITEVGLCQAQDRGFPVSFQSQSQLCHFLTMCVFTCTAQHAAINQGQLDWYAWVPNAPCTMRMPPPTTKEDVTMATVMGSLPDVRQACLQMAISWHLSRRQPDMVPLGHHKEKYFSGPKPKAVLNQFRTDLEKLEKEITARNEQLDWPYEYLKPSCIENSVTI
#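 Purified human 12hLO (150 nM final) in 25 mM Hepes, 0.01% Triton X-100, pH 7.0 was preincubated 15 min at room temperature with compound. Then 40 uM arachidonic acid was added, 30 min. Hydroperoxide was read by Fe-XO absorbance ratio 573/405 nm.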
# * = called active by the depositor; ? = inconclusive; . = no result shown; [ ] = remark or other dose. The sample as a whole holds a higher share of hits than the screen did. Unless noted, calls follow the shape of the dose curve; as a rule, active = well fitted curve in the direction sought with a large enough effect; inconclusive = small, poorly fitted or top-dose-only effect, or another doubt; inactive = no such curve, though single readings can be large; an effect the other way counts as inactive or inconclusive. Unless noted, % is scaled to controls: 0 for no effect and ±100 for the full control effect.
SMILES,IL-1B inflam inh,HT1080 IDH1KD tx,TDP1 cell noCPT,HT1080-NT tox,TDP1 cell CPT,12-LOX inh
CC(Oc1ccccc1)C(=O)N1CCN(Cc2cc(=O)n3nc(-c4ccccc4F)sc3n2)CC1 (stereo not drawn),.,.,.,.,.,10%
CC(/C=C1\SC(=S)N(CCCC(=O)Nc2ccc(C(=O)O)cc2)C1=O)=C\c1ccccc1,-20,?,?,?,?,45µM*
CNCc1cn(C[C@H]2O[C@@H](CC(=O)N3CCC[C@@H]3COC)[C@H](O)[C@@H]2O)nn1,.,.,.,.,.,2%[176 µM]
Clc1ccccc1-c1nnc2sc(-c3ccc4c(c3)OCO4)nn12,-13,?,?,?,16µM*,?
CCCn1c(CC)nc([N+](=O)[O-])c1Sc1ccc(F)cc1,-19,-22%,?,-13%,?,-9%
O=C(N/N=C/C=C/c1ccccc1)c1n[nH]c2c1CCC2,68,1.3µM*,0.82µM*,1.8µM*,1.6µM*,492%
COc1ccc(CNC(=O)N(C)C2CCc3nn(CC4CC4)c(=O)n3CC2)cc1 (stereo not drawn),.,.,.,.,.,49%
Cc1c(CC(=O)N2CCCCC2)c(=O)oc2c(C)c3occ(C(C)(C)C)c3cc12,.,.,15µM*,.,?,-9%
Cc1cccc(/C=N/NC(=O)c2cc(-c3cccnc3)nc3c2c(C)nn3-c2ccccc2)c1,-13,9%,23µM*,17%,?,0%
COc1ccc(/C=N/NC(=O)c2ccccc2OC)cc1COc1ccccc1[N+](=O)[O-],-11,?,29µM*,?,18µM*,-26%
CCc1c(C(=O)NCCC23CC4CC(CC(C4)C2)C3)csc1C,.,.,.,.,.,7%
COc1ccc(-c2cc(C(=O)N3CCCCC3)c3ccccc3n2)cc1OC,-69*,-9%,-50%,-11%,?,?
COc1cc(C(=O)NC(=S)NNC(=O)c2ccc3c(c2)OCO3)cc(OC)c1OC,39,?,?,?,?,-18%
CCC(C)NC(=O)CC(c1ccccc1)c1cc(C)ccc1O (stereo not drawn),19,13%,7%,9%,0%,-3%
CC(=O)Nc1ccc(N=Cc2c(O)c(C(=O)Nc3ccccc3)cc3ccccc23)cc1,57,?,16µM*,-28%,?,-24%
Cc1ccc(NC(=O)C(Sc2nnc(-c3ccoc3C)o2)c2ccccc2)cc1Cl (stereo not drawn),.,.,.,.,.,-4%
Nc1nc2ncc(=O)[nH]c2c(=O)[nH]1,.,.,15µM*,.,-1%,.
Cc1ccsc1C(=O)C1CCCN(Cc2cc(F)ccc2-n2cccn2)C1 (stereo not drawn),-19,-17%,12µM*,-30%,9.2µM*,45%
CS(=O)(=O)N1CC2(CCCN(CC3CC3)C2)Cc2ccccc21 (stereo not drawn),.,.,.,.,.,4%[6.33 µM]
Cc1ccc(S(=O)(=O)Nc2ccccc2C(=O)Nc2nc(-c3ccc(F)cc3)cs2)cc1,-26,?,2.6µM*,?,3.3µM*,?
CCCn1c(C)cnc1CC1CCN(S(=O)(=O)c2ccc3c(c2)CCC3)C1 (stereo not drawn),.,.,.,.,.,0%
CN(C)c1ccc(C(=O)/C=C/c2ccccc2)cc1,-102*,?,?,-3%,21µM*,-6%
Cc1ccc(-c2nnc(SCC(=O)N/N=C/c3c(C)nn(-c4ccccc4)c3C)n2-c2ccc(C)cc2)cc1,2,-26%,?,-24%,?,-16%
O=[N+]([O-])c1ccc2cccnc2c1,17,3%,-12%,5%,5%,-21%
